WRN helicase inh: WRN helicase (human) inhibition | WRN helicase unwinding, fluorescent forked duplex, kinetic | Potency, µM (doses to about 114 µM), most hits filed as inhibitors | 360,000 compounds, 0.46% hits | Q14191; also: nearly all actives have a fitted effect of over 55% in size
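WRN at 20 nM final preincubated with compound 15 min at room temperature; reaction started with 100 nM fluorophore/quencher forked duplex oligonucleotide and 2 mM ATP final. Unwinding followed kinetically by red fluorescence (ex 525, em 598 nm).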
Pol kappa inh: blocks human DNA polymerase kappa activity; purified Pol kappa, fluorescent DNA synthesis assay, 10 min; Q9UBT6; Potency, µM (series often up to 107 µM), most hits filed as inhibitors; AID 588579; 400,000 compounds, 0.53% hits
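Readout: fluorescence, taken kinetically at 0 and 10 min. Conditions: 10 nM Pol kappa, 15 min RT compound preincubation, 50 nM substrate final. Controls: enzyme-free buffer wells.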
Pol eta inh: DNA polymerase eta (human) inhibition; 390,000 compounds, 1.2% hits; recombinant Pol eta, fluorescent DNA replication assay; Potency, µM (top dose mostly 114 µM), actives largely listed as inhibitors; Q9Y253
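Pol eta at 10 nM preincubated with compounds 15 min at room temperature; reaction started with fluorescent substrate (50 nM final) and read kinetically at 0 and 10 min.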
FEN1 inhibitor: blocks human flap endonuclease 1 | Recombinant FEN1 flap cleavage, fluorescence, 15 min | P39748 | 390,000 compounds, 0.35% hits | Potency, µM (highest dose often 114 µM), most hits filed as inhibitors; also: nearly all actives have a fitted effect of over 65% in size
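Steps: FEN1 (10 nM) dispensed; compound added by pin tool; 15 min at room temperature; substrate added to 50 nM final; reads at 0 min and 15 min; data normalized and fitted (four-parameter Hill).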
Pol beta inh: blocks human DNA polymerase beta activity | P06746 | Potency, µM (titrated, usually from 114 µM), most hits filed as inhibitors | 340,000 compounds, 1.3% hits | Pol beta primer extension/strand displacement, fluorescence kinetic
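Pol beta (10 nM) and compounds were preincubated 15 min at room temperature, then 50 nM substrate (final) started primer extension/strand displacement. Reads were taken at 0 and 10 min; concentration-response data were fitted to a four-parameter Hill equation.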
POLI inh: inhibitors of human DNA polymerase iota; Pol iota fluorescent replication assay, 10 min; AID 588590; Potency, µM (highest dose often 115 µM), usual class: inhibitors; 390,000 compounds, 1% hits; Q9UNA4
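Pol iota at 10 nM preincubated 15 min with compounds at room temperature; reaction started with fluorescent substrate, 50 nM final. Fluorescence read kinetically at 0 and 10 min; buffer-only wells as negative control.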
Of the large screens only hits and unclear results are named; the others gave an inactive call. An excerpt weighted towards active compounds, which were near 2.4% of everything screened. Calls follow the shape of the dose curve; as a rule, active = well fitted curve in the direction sought with a large enough effect; inconclusive = small, poorly fitted or top-dose-only effect, or another doubt; inactive = no such curve, though single readings can be large; an effect the other way counts as inactive or inconclusive.

CC(C)C(C)N(Cc1cccc(C(=O)O)c1)C(=O)c1ccc2ccccc2n1 (centres undefined)	POLI inh 22µM (no result: Pol beta inh)
O=C1CSC(=S)N1/N=C/c1ccc(Cl)c([N+](=O)[O-])c1	Pol beta inh 22µM (no result: WRN helicase inh, Pol kappa inh, Pol eta inh, FEN1 inhibitor, POLI inh)
Cc1cc(C)cc(N2Cc3ccccc3C2)c1	none
Cc1ccc(OCCSc2nc(-c3ccccc3C)nc3cc(=O)[nH]n23)cc1Cl	Pol kappa inh inconclusive, Pol eta inh 89µM, FEN1 inhibitor inconclusive, Pol beta inh inconclusive, POLI inh inconclusive (no result: WRN helicase inh)
Cc1ccc(NC(=O)c2c(C)noc2C)cc1S(=O)(=O)N1CCOCC1	none (no result: Pol beta inh)
CC(NC(=O)/C(C#N)=C/c1ccco1)c1ccccc1 (centres undefined)	none
O=C(CN1C(=O)CCC1=O)NC(=O)NC1CCCC1	none
O=C(/C=C/c1ccco1)NCC(=O)N/N=C/c1ccc([N+](=O)[O-])cc1	Pol kappa inh inconclusive, Pol eta inh 45µM, FEN1 inhibitor inconclusive, Pol beta inh inconclusive, POLI inh 40µM
CC(C)c1ccc(NS(=O)(=O)c2ccc3[nH]cc(C(=O)N4CCC(C(N)=O)CC4)c(=O)c3c2)cc1	Pol eta inh 18µM, Pol beta inh 50µM, POLI inh inconclusive
Nc1cc([N+](=O)[O-])ccc1N1C(=O)CCCC1=O	Pol beta inh 40µM, POLI inh inconclusive
COc1ccc(Cn2c(C3CCCCC3)nc3c(c(=O)c4ccccc4n3C)c2=O)cc1	Pol eta inh inconclusive, Pol beta inh 4.5µM
O=S(=O)(NCC(c1ccc2c(c1)OCO2)N1CCOCC1)c1ccc(Br)cc1 (centres undefined)	none (no result: Pol beta inh)
Cc1occc1-c1nnc(SCc2cc(=O)n3cc(Br)ccc3n2)n1C	Pol eta inh inconclusive, Pol beta inh 45µM, POLI inh inconclusive
C#CCN(C[C@@H]1[C@@H](OC(=O)NCc2ccco2)[C@@H](OC(=O)NCc2ccco2)CN(C(=O)OC(C)C)N1C(=O)OC(C)C)S(=O)(=O)c1ccc(C)cc1	none (no result: Pol kappa inh, FEN1 inhibitor, Pol beta inh, POLI inh)
CCC(C)C(N)C1=NC(C(=O)N[C@@H](CC(C)C)C(=O)N[C@H](CCC(=O)[O-])C(=O)N[C@H](C(=O)N[C@H]2CCCCNC(=O)[C@H](CC(N)=O)NC(=O)[C@@H](CC(=O)[O-])NC(=O)[C@H](Cc3cnc[nH]3)NC(=O)[C@@H](Cc3ccccc3)NC(=O)[C@H]([C@@H](C)CC)NC(=O)[C@@H](CCCN)NC2=O)[C@@H](C)CC)CS1.[Zn+2] (some centres undefined)	Pol kappa inh inconclusive, Pol eta inh inconclusive, FEN1 inhibitor 8.91µM, POLI inh 0.891µM (no result: Pol beta inh)
O=C(Nc1ccc([N+](=O)[O-])cc1)Nc1ccc(Cl)cc1F	none
CN(C)c1ccc(/C=C/N2C=CCc3c2ccc2ccccc32)cc1	Pol kappa inh 50µM, FEN1 inhibitor 11µM, POLI inh inconclusive (no result: WRN helicase inh, Pol eta inh, Pol beta inh)
Oc1ccc(OCc2ccccc2)cc1	none (no result: WRN helicase inh, Pol eta inh, FEN1 inhibitor, Pol beta inh, POLI inh)
O=C(/C=C/c1ccc(Br)cc1)NC(=O)c1ccccc1O	Pol beta inh 32µM
COc1cc2cccc(OC)c(=O)c2c(O)c1OC	none
COCCn1cnnc1SCC(=O)Nc1cc(C)on1	none (no result: Pol beta inh)
Cc1ccc(NC(=O)/C(=C\c2ccc([N+](=O)[O-])cc2)NC(=O)c2ccccc2)cc1	none
O=c1cc2nc(-c3ccccc3F)nc(SCc3ccc(Br)cc3)n2[nH]1	Pol kappa inh inconclusive, Pol eta inh inconclusive, Pol beta inh 32µM, POLI inh inconclusive (no result: WRN helicase inh)
COc1ccc(NC(=O)NNC(=O)COc2ccc([N+](=O)[O-])c(C)c2)cc1OC	Pol beta inh 50µM
COc1ccccc1NS(=O)(=O)c1ccc(C(=O)N2CCCCCCC2)cc1	none (no result: Pol beta inh)
O=C(CC1Nc2ccccc2NC1=O)NC1CCCCC1 (centres undefined)	none
N#Cc1c(-c2ccco2)nc(SCC(=O)Nc2cccc(Cl)c2)[nH]c1=O	WRN helicase inh inconclusive, Pol eta inh inconclusive, Pol beta inh 56µM, POLI inh inconclusive
COc1ccccc1NC(=O)c1c(NCc2sccc2C)sc2c1CCCCC2	none (no result: WRN helicase inh)
C#CCOCCOCCOCCNc1nc(N2CCN(C(=O)CCCCCCCCCCNC(=O)[C@@H](CCSC)n3cc(CCO)nn3)CC2)nc(N2CCN(C(=O)CCCCCCCCCCNC(=O)[C@H](CCCN=C(N)N)n3cc(C[C@@H](C)CC)nn3)CC2)n1	WRN helicase inh 50.1µM, Pol eta inh 79.4µM, FEN1 inhibitor 20µM, POLI inh inconclusive (no result: Pol beta inh)
CC(C)C(C)NC(=O)CSc1nc2scc(-c3ccco3)c2c(=O)n1-c1ccccc1 (centres undefined)	Pol eta inh inconclusive, POLI inh inconclusive

Source: PubChem
